{"source": "PubChem BioAssay AID686979", "about": "(National Center for Advancing Translational Sciences (NCATS), 2013)", "note": "Hit rate of the full screen: of about 420,000 compounds, about 50,000 (12%) were called active. Not shown: some 26% with an inconclusive outcome. Calls come from the whole dose curve; as a rule, active = well fitted inhibition curve with a large enough effect; inconclusive = small, poorly fitted or top-dose-only effect; inactive = flat fitted curve, though single readings scatter. Shown is part of a subset that was picked to be rich in actives. % is set by controls: 0 for no effect and ±100 for the full control effect; potency is the fitted concentration of half-maximal effect.", "data": [{"assay": "qHTS for Inhibitors of human tyrosyl-DNA phosphodiesterase 1 (TDP1): qHTS in cells in presence of CPT; note: nearly all actives have a fitted effect of over 55% in size", "conditions": "chicken DT40 Tdp1-/-;hTDP1 cells + 20 nM CPT, ATP luminescence, 48 h; series mostly up to 46.2 µM; activity change, negative = growth inhibition: at the top concentration", "in_short": "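Chicken DT40 Tdp1-/- cells stably complemented with human TDP1 were seeded at 400 cells/well in medium containing 20 nM camptothecin, exposed to pin-transferred compounds, and grown at 37 °C for at least 48 hr. Viability was read as ATP luminescence.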", "values": [{"compound": "CN(C)c1ccc(/C=N/NC(=O)c2ccc(Cn3cc(Br)cn3)o2)cc1", "activity change, negative = growth inhibition": "22% (inactive)"}, {"compound": "COc1ccccc1C1CN(CCNC(=O)C2=CCCC2)Cc2ccccc2O1", "note": "(stereo unspecified)", "activity change, negative = growth inhibition": "-9.51% [at 9.04 µM] (inactive)"}, {"compound": "O=C(NCCCN1CCN(C2CCCCC2)CC1)Nc1ccccc1C(F)(F)F", "activity change, negative = growth inhibition": "6.84% (inactive)"}, {"compound": "Cc1ccc(S(=O)(=O)N(CC(=O)NCc2ccco2)c2ccccc2C)cc1", "activity change, negative = growth inhibition": "-7.69% (inactive)"}, {"compound": "CC(C)(C)C(=O)OCc1nc(-c2ccc(O)c(O)c2)cs1", "Potency": "6.51 µM (active)"}, {"compound": "CS(=O)(=O)N1CCCCC1c1cc(C(=O)NCc2ccccc2)no1", "note": "(stereo unspecified)", "activity change, negative = growth inhibition": "15.2% (inactive)"}, {"compound": "O=c1[nH]c2cc(Br)ccc2n2cccc12", "activity change, negative = growth inhibition": "-22.2% (inactive)"}, {"compound": "Cc1cc(C(=O)CSc2nc(N)cc(=O)[nH]2)c(C)n1CCc1ccc(Cl)cc1", "Potency": "16.4 µM (active)"}, {"compound": "COc1ccc(OC)c(NC(=O)c2ccc3c(c2)CCN3S(C)(=O)=O)c1", "activity change, negative = growth inhibition": "-16.5% (inactive)"}, {"compound": "COc1ccc(OC)c(S(=O)(=O)n2c([N+](=O)[O-])cnc2C)c1", "activity change, negative = growth inhibition": "9.62% (inactive)"}, {"compound": "CS(=O)(=O)c1ccc2nc(NC(=O)C3C4C=CC(C4)C3C(=O)O)sc2c1", "note": "(stereo unspecified)", "activity change, negative = growth inhibition": "-6.9% (inactive)"}, {"compound": "Cn1c(=O)n(CCc2ccccc2)c(=O)c2c1nc1n2CCCN1c1ccccc1", "activity change, negative = growth inhibition": "-21.7% (inactive)"}, {"compound": "CSc1ncccc1C(=O)NCc1ccccc1Cl", "activity change, negative = growth inhibition": "11.7% (inactive)"}, {"compound": "CSc1nnc(-c2ccc(C(F)(F)F)cn2)o1", "activity change, negative = growth inhibition": "20.6% (inactive)"}, {"compound": "O=C(c1ccco1)N1CCC2(CC1)CCN(c1ncccn1)CC2", "activity change, negative = growth inhibition": "-25.7% (inactive)"}, {"compound": "C(=Nc1ccc(/C=C/c2ccnc3ccccc23)cc1)c1cc2c3c(c1)CCCN3CCC2", "Potency": "11.2 µM (active)"}, {"compound": "CSc1ccc(C(=O)C2CCCN(C(=O)c3ccc(C)nc3)C2)cc1", "note": "(stereo unspecified)", "Potency": "20.6 µM (active)"}, {"compound": "O=C(N/N=C/c1ccc(OCc2ccccc2)cc1)c1ccc(O)cc1", "activity change, negative = growth inhibition": "-0.604% (inactive)"}, {"compound": "Oc1ccc(N=Nc2nccs2)c(O)c1", "Potency": "10.3 µM (active)"}, {"compound": "CC[C@]12c3[nH]c4ccc(OC)cc4c3CCN1C(=O)C(CC(=O)NCc1ccco1)C[C@@H]2C(=O)N1CCN(C(=O)C2CC2)CC1", "note": "(stereo partly specified)", "activity change, negative = growth inhibition": "-10% (inactive)"}, {"compound": "CCOc1ccc(-c2nnn(CC(=O)N3CCN(c4ccc(OC)cc4)CC3)n2)cc1OCC", "activity change, negative = growth inhibition": "-12.9% (inactive)"}, {"compound": "Oc1ccc(/C=N/N(Cc2ccccc2)c2ccccc2)cc1", "activity change, negative = growth inhibition": "22.5% (inactive)"}, {"compound": "CCO[C@H]1OC(C(=O)NCc2ccccc2)=C[C@@H](c2coc3ccccc3c2=O)[C@@H]1CCCO", "Potency": "23.1 µM (active)"}, {"compound": "COc1ccc(NC(=O)CN2C(=O)CSC2=O)cc1", "activity change, negative = growth inhibition": "4.96% (inactive)"}, {"compound": "O=C(c1ncn2c1c(=O)[nH]c1ccccc12)N1CCc2ccccc2C1", "activity change, negative = growth inhibition": "-1.67% (inactive)"}, {"compound": "O=C(Oc1ccc(Br)cc1)c1cccnc1", "activity change, negative = growth inhibition": "22.8% (inactive)"}, {"compound": "CCOC(=O)CSc1nc2ccc(C)cc2[nH]1", "activity change, negative = growth inhibition": "-1.71% (inactive)"}, {"compound": "CN(C)c1ccc2c(=O)[nH][nH]c(=O)c2c1", "activity change, negative = growth inhibition": "8.58% (inactive)"}, {"compound": "CCOC(=O)N1CCN(C(=O)CN(c2ccc(C)c(C)c2)S(=O)(=O)c2ccccc2)CC1", "activity change, negative = growth inhibition": "-6.33% (inactive)"}, {"compound": "O=C(O)c1ccc(OCC2CCCO2)cc1", "note": "(stereo unspecified)", "activity change, negative = growth inhibition": "-2.84% (inactive)"}, {"compound": "CCCOc1ccc(C(=O)Nc2ccc3oc(-c4cccc(Cl)c4Cl)nc3c2)cc1", "Potency": "8.2 µM (active)"}, {"compound": "CCOC(=O)c1ccc(NC(=O)c2cc(=O)[nH]c3ccccc23)cc1", "activity change, negative = growth inhibition": "0.272% (inactive)"}, {"compound": "CCOC(=O)c1oc2ccc(S(=O)(=O)n3nc(-c4ccccc4OC)cc3N)cc2c1C", "Potency": "18.4 µM (active)"}, {"compound": "CCCCC1(C(=O)OCC)NC(c2ccc(O)cc2)C2C(=O)N(c3ccccc3)C(=O)C21", "note": "(stereo unspecified)", "Potency": "14.6 µM (active)"}, {"compound": "Cc1ccc(-c2cc(=O)c3ccc(F)cc3[nH]2)cc1", "Potency": "18.4 µM (active)"}, {"compound": "CNC(=S)NNC(=O)c1cccn(Cc2ccccc2)c1=O", "activity change, negative = growth inhibition": "-4.14% (inactive)"}, {"compound": "C/C(N)=C(/C#N)C(=O)COC(=O)C1CCN(C(=O)c2ccc(Cl)cc2)CC1", "activity change, negative = growth inhibition": "1.82% (inactive)"}, {"compound": "CSc1ccccc1NC(=O)C(C)N1C(=O)c2ccccc2S1(=O)=O", "note": "(stereo unspecified)", "activity change, negative = growth inhibition": "17% (inactive)"}, {"compound": "Cc1ccc(N(Cc2cc(=O)[nH]c3ccccc23)C(=O)CCl)cc1", "Potency": "2.91 µM (active)"}, {"compound": "Cc1cccc(NC(=S)N2CCC(O)CC2)c1C", "activity change, negative = growth inhibition": "5.79% (inactive)"}, {"compound": "C[C@H](NC(=O)c1nc[nH]c1C(=O)N[C@@H](C)C(=O)OC(C)(C)C)C(=O)OC(C)(C)C", "activity change, negative = growth inhibition": "-25.7% (inactive)"}, {"compound": "Cc1cc(C)n(-c2cc(Oc3ccccc3)ncn2)n1", "activity change, negative = growth inhibition": "-11.2% (inactive)"}, {"compound": "CC(C)=NN1C(=O)c2ccccc2NC1(C)C", "activity change, negative = growth inhibition": "33% (inactive)"}, {"compound": "CCC1CCCCN1C(=O)CSc1nc2c(c(=O)n(C)c(=O)n2C)n1C", "note": "(stereo unspecified)", "activity change, negative = growth inhibition": "-19.2% (inactive)"}, {"compound": "O=C(CSc1ncnc2scc(-c3ccccc3)c12)NCc1ccc2c(c1)OCO2", "activity change, negative = growth inhibition": "-4.93% (inactive)"}, {"compound": "O=C(O)c1cccc(NC(=O)c2cc(-c3cccc(Cl)c3)nc3ccccc23)c1", "activity change, negative = growth inhibition": "9.84% (inactive)"}, {"compound": "CCOC(=O)c1nnn(-c2nonc2-n2cccc2)c1CN1CCC(C(=O)OCC)CC1", "Potency": "18.4 µM (active)"}, {"compound": "CCOc1cc(/C=C2/C(=N)N3OC(C)=CC3=NC2=O)ccc1OC", "activity change, negative = growth inhibition": "0.826% (inactive)"}, {"compound": "Cc1cc(C(=O)CCC(=O)NNC(=O)c2ccccc2O)c(C)s1", "activity change, negative = growth inhibition": "3.31% (inactive)"}, {"compound": "COc1ccc(-c2nnc3n2CCCCC3)cc1", "activity change, negative = growth inhibition": "8.16% (inactive)"}, {"compound": "COc1ccc(N2CCN(S(=O)(=O)c3cc(Br)cnc3N)CC2)cc1", "activity change, negative = growth inhibition": "20.1% (inactive)"}, {"compound": "COc1ccccc1CC(=O)Nc1ccc(S(=O)(=O)N2CCCC2)cc1", "activity change, negative = growth inhibition": "16% (inactive)"}, {"compound": "CC(=O)N1CCC(N(C(=O)Nc2ccc(Cl)cc2)C(C)C)CC1", "activity change, negative = growth inhibition": "-1.36% (inactive)"}, {"compound": "Cc1ccc(S(=O)(=O)N(C)C)cc1NC(=O)c1ccc(-n2cncn2)c([N+](=O)[O-])c1", "activity change, negative = growth inhibition": "-3.09% (inactive)"}, {"compound": "COc1ccc(CCN2C(=O)N(c3cccc(OC)c3)C(=O)C2CC(=O)Nc2ccccc2)cc1", "note": "(stereo unspecified)", "Potency": "18.4 µM (active)"}, {"compound": "O=C(O)c1ccc(Nc2nc(-c3ccccc3)c3cc(Br)ccc3n2)cc1", "activity change, negative = growth inhibition": "0.528% (inactive)"}, {"compound": "COc1ccc(N(C(=O)CNC(=O)c2ccco2)C(C(=O)NCC2CCCO2)c2ccccc2)cc1Cl", "note": "(stereo unspecified)", "activity change, negative = growth inhibition": "11.1% (inactive)"}, {"compound": "CC1CC(C)CN(S(=O)(=O)c2ccc(C(=O)NN3CCOCC3)cc2)C1", "note": "(stereo unspecified)", "activity change, negative = growth inhibition": "-4.85% (inactive)"}, {"compound": "CN(C)C(CNC(=O)c1ccc(S(=O)(=O)NCc2ccco2)cc1)c1ccccc1", "note": "(stereo unspecified)", "activity change, negative = growth inhibition": "-18.1% (inactive)"}, {"compound": "C=C1c2cccc(OC)c2O[C@H](C(=O)OCC)[C@@H]1CCCCCC", "activity change, negative = growth inhibition": "-20.2% (inactive)"}, {"compound": "Cc1ccc(C(=O)N2CCc3cc(CNC(=O)c4ccc(Br)cc4)ccc32)cc1", "activity change, negative = growth inhibition": "-84.3% (inactive)"}, {"compound": "CCOc1ccc(C(=O)Nc2cc(Cl)ccc2-n2cncn2)cc1OC", "activity change, negative = growth inhibition": "2.16% (inactive)"}, {"compound": "CCOC(=O)c1ccc(NC(=S)N2CCN(c3ccccn3)CC2)cc1", "activity change, negative = growth inhibition": "1.63% (inactive)"}, {"compound": "O=C(NC1CCCC1)C1CC(=O)N(c2ccc(F)cc2)C1", "note": "(stereo unspecified)", "activity change, negative = growth inhibition": "-1.64% (inactive)"}, {"compound": "CCC(C)C1(C2CCCC2)NC(=O)NC1=O", "note": "(stereo unspecified)", "activity change, negative = growth inhibition": "-0.666% (inactive)"}, {"compound": "COc1ccc(-c2ccc(CN3C(CC(C)C)C(=O)N(Cc4cn(CC5CCCCC5)nn4)CCS3(=O)=O)cc2)cc1", "note": "(stereo unspecified)", "Potency": "18.4 µM (active)"}]}]}
